This is a sample that favours compounds with a hit; in the whole collection about 1.1% have one here.
SNCA expr inhib – reduces expression of the alpha-synuclein gene; HEK-293 SNCA-luciferase knock-in, luminescence, 24 h; Potency, µM (titrated, usually from 57.2 µM), usual class: inhibitors; hit rate 0.17% among 140,000; further: nearly all actives have a fitted effect of over 45% in size
SNCA viab count – reduces viability of HEK-293 SNCA reporter cells | Potency, µM (series often up to 57.1 µM), usual class: cytotoxic | AID 1671193 | HEK-293-SNCA-luc viability, GF-AFC fluorescence, 24 h | hit rate 0.12% among 150,000; further: nearly all actives have a fitted effect of over 30% in size
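HEK-293-SNCA-luc cells (1500/well) plated 24 h, then exposed 24 h to a dilution series; GF-AFC added 30 min at 37C, fluorescence 405/540 nm; normalised to medium-only and DMSO wells, Hill fit.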
IP6K1 inh – blocks human inositol hexakisphosphate kinase 1. IP6K1 kinase, ADP-Glo luminescence, 2 h; stronger effect = lower value. activity change, % (series mostly up to about 58 µM). Q92551. hit rate 0.81% among 140,000. AID 1645851; in the data active means activity change below about -25%
Target sequence (Q92551 whole entry, looked up): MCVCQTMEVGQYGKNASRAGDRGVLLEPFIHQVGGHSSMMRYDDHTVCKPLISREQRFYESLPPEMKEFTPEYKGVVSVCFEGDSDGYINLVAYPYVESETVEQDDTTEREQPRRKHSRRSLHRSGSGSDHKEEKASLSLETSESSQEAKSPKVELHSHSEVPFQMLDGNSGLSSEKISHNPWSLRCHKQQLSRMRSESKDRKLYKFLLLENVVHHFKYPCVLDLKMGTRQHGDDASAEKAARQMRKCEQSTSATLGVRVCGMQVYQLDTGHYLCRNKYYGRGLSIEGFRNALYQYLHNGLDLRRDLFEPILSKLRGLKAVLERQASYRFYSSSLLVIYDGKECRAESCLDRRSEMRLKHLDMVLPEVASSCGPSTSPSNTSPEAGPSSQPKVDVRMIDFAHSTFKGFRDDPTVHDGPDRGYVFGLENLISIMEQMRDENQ
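ADP-Glo luminescence measures ADP made by human IP6K1 during a 2 h RT reaction with ATP/IP6 (mix at 1.3 mM/130 uM); top library doses 57.5 and 19.1 uM final.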
GPT2 inh – inhibitors of human GPT2 alanine aminotransferase | Recombinant GPT2, coupled pyruvate oxidase/HRP Amplex Red fluorescence | Potency, µM (titrated, usually from 57.7 µM), usual class: inhibitors | hit rate 0.25% among 100,000 | Q8TD30; further: nearly all actives have a fitted effect of over 60% in size
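Fluorescence read-out: pyruvate from GPT2 turnover coupled to pyruvate oxidase, HRP and Amplex Red (0.2mM ThPP, 0.2U/mL PO and HRP, 50uM Amplex final). Substrates 250uM a-KG, 2mM L-alanine; enzyme 10ng/uL; 30 min RT.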
Numbers stand for hits; n = inactive; u = inconclusive; x = no result given; ! = not confirmed by another sample; [ ] = dose if it differs, or a comment. Unless noted, the call rests on the fitted dose curve; in most records, active means well fitted curve in the direction sought with a large enough effect; inconclusive means small, poorly fitted or top-dose-only effect, or another doubt; inactive means no such curve, though single readings can be large; an effect the other way counts as inactive or inconclusive.

SMILES	SNCA expr inhib	SNCA viab count	IP6K1 inh	GPT2 inh
COc1ccc(NC(=O)c2nc3sccn3c2-c2cccc(C(F)(F)F)c2)cc1	n	22µM	n	u
Cn1ncc2c(C(=O)NCc3cccc(F)c3)cc(-c3ccccc3F)nc21	x	x	n	x
COc1ccc(C=CC(=O)Nc2ccccc2C(=O)O)cc1OC	1.5µM	n	x	n
O=C(Cc1ccccc1)Nc1sc2c(c1C(=O)Nc1ccc(Cl)cc1)CCCC2	n	n	-30.4	x
Cc1c(CN2CCCC(C(=O)Nc3cccc(-c4cc5ccccc5[nH]4)c3)C2)cnn1C (stereo not given)	u	u	n	n
CCN(CC)S(=O)(=O)c1ccc(-c2csc(=Nc3cccc(C(F)(F)F)c3)n2Cc2ccc3c(c2)OCO3)cc1	n	n	n	x
CCCSc1ncc(Cl)c(C(=O)N(Cc2ccccc2)c2ccc(OC)cc2)n1	u	n	n	x
Cc1cccc(CNC(=O)c2ccc(Cn3c(SCc4cccc(F)c4)nc4cccnc43)cc2)c1	n	n	-53	x
CS[C@H]1SC[C@@H]2C(=O)N(C)[C@H](C(C)C)C(=O)OC[C@H](NC(=O)c3cnc4ccccc4n3)C(=O)N[C@H](C)C(=O)N(C)[C@@H]1C(=O)N(C)[C@H](C(C)C)C(=O)OC[C@H](NC(=O)c1cnc3ccccc3n1)C(=O)N[C@H](C)C(=O)N2C	0.0061µM	0.0192µM	x	n
COc1ccc(CNC(=O)c2nc(S(=O)(=O)Cc3ccccc3)ncc2Cl)cc1	u	25µM	n	x
Cc1cccc(CNS(=O)(=O)c2csc(C(N)=O)c2)c1	u	n	n	x
CCOC(=O)[C@H]1[C@@H](O)C(=O)N(Cc2ccccc2)C12CCN(C(=O)CC(C)(C)C)CC2	x	x	n	x
Cc1ccc(S(=O)(=O)c2nc(-c3ccccc3Cl)oc2N2CCCCCC2)cc1	u	n	n	x
Cn1ncc2c(C(=O)NC3Cc4ccccc4C3)cc(-c3ccccc3C(F)(F)F)nc21	x	x	n	x
C[C@@H]1C[C@H]2O[C@@H]2/C=C\C=C\C(=O)Cc2c(Cl)c(O)cc(O)c2C(=O)O1	x	n[12.5 µM]	-27	n
c1ccc(-c2noc(-c3ccc(OC4CNC4)cc3)n2)cc1	10µM	n	n	n
CCCc1nc(C)c2c(=O)[nH]c(-c3cc(S(=O)(=O)N4CCN(CC)CC4)ccc3OCC)nn12	u	27µM!	n	u
O=c1c(-c2ccc(O)cc2)coc2cc(O)cc(O)c12	2.82µM!	n	n	n
O=C(Nc1cccc(C(F)(F)F)c1)c1cc(-c2ccc(Cl)cc2)on1	n	n	n	x
Cn1ncc2c(C(=O)NCC3CCCCCC3)cc(-c3ccccc3F)nc21	x	x	n	x
C=C[C@@]1(C)C=C2C(=O)C(O)=C3[C@](C)(C(=O)O)CC[C@@H]4C[C@]34[C@]2(O)C(=O)C1	x	18µM	n	u
COc1ccc(/C=C/C(=O)Nc2ccccc2C(=O)O)cc1OC	1.6µM	n	n	n
CC(C)Cn1c(/C=C/c2ccc(F)cc2)nc2ccccc21	n	n	n	x
O=C(CCC1CCN(c2cc(NC3CC3)ncn2)CC1)NCc1ccc(F)cc1F	3.5µM	n	n	n
O=C(NCc1ccccc1)c1ccc2nnc(-c3cccnc3)n2c1	25µM	n	n	n
SMILES	SNCA expr inhib	SNCA viab count	IP6K1 inh	GPT2 inh
CC(C)NCC(O)c1ccc(O)c(O)c1 (stereo not given)	n	u	n	17µM!
Cc1ccccc1Cc1c(C)nc2c(C(=O)NCCc3noc(-c4cccnc4)n3)cnn2c1C	n	n	n	n
Cn1ncc2c(C(=O)NC3CCc4ccccc43)cc(-c3ccccc3C(F)(F)F)nc21 (stereo not given)	x	x	n	x
Cn1ncc2c(C(=O)NCc3cccc(F)c3)cc(-c3ccccc3C(F)(F)F)nc21	x	x	n	x
O=C(NC1CCCN(c2ccc3nnc(-c4ccccc4)n3n2)C1)c1ccccn1 (stereo not given)	x	x	n	x
O=C1CO[C@H]2CCN(Cc3ccncc3Cl)CC[C@@H]2N1c1ccccc1	n	n	n	n
O=C(Nc1cn[nH]c1-c1nc2ccc(CN3CCOCC3)cc2[nH]1)NC1CC1	24.1µM	u	n	n
C=C[C@H]1[C@H](O[C@@H]2O[C@H](CO)[C@@H](O)[C@H](O)[C@H]2O)OC=C(C(=O)OC)[C@H]1C[C@@H]1c2cc(O)c(O)cc2CCN1C(C)=O	x	n	n	3.2µM
Cc1nn2c(c1-c1ccccc1C(N)=O)N(CCCc1ccccc1)CCC2	1.41µM	u	n	n
C1=C/COCc2cc(ccc2OCCN2CCCC2)Nc2nccc(n2)-c2cccc(c2)COC/1	x	9.47µM	n	u

Compound activity (PubChem)
